Compound activity from PubChem.
An excerpt weighted towards active compounds, which were near 1.4% of everything screened.
APOBEC3A inh: inhibitors of human APOBEC3A DNA deaminase | P31941 | recombinant A3A, FAM/TAMRA ssDNA deamination fluorescence | inhibition, % at 20 µM | actives 0.41% (n = 330,000) | AID 493011;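 active means at least 40% inhibition at 20 µM here, with at most 30% in a related deaminase screen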;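 further: plate controls were A3A with DMSO for no effect and wells lacking A3A enzyme for full effect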
Target sequence (P31941 whole entry, looked up): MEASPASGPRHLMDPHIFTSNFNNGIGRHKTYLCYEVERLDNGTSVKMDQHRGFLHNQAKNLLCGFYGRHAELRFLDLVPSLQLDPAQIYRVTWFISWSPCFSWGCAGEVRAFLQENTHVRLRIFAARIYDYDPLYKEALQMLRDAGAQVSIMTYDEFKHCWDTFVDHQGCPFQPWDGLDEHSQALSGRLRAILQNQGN
A3G deaminase: inhibitors of human APOBEC3G DNA deaminase | recombinant A3G, ssDNA deamination FAM/TAMRA fluorescence | AID 493012 | Q9HC16 | actives 0.28% (n = 330,000) | inhibition, % at 20 µM;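 active means inhibition of at least 40% at 20 µM, with no more than 30% in the related APOBEC3A deaminase screen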;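 further: plate controls were DMSO wells with A3G for no effect and wells lacking A3G enzyme for full effect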
Target sequence (Q9HC16 whole entry, looked up): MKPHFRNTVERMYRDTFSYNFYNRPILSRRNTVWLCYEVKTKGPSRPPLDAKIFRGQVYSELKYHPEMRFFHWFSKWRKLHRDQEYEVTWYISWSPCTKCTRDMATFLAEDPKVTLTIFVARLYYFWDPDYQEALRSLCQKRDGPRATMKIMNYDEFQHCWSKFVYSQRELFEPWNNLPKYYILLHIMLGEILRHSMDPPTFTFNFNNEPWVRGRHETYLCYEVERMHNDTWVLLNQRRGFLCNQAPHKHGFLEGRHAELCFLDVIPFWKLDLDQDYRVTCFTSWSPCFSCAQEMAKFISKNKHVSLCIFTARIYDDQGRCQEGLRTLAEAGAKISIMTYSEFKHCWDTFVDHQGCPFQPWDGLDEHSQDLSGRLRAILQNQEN
LANA-H2A inh: blocks KSHV LANA binding to histone H2A/H2B; Q9QR71; cell-free LANA-H2A/H2B peptide, fluorescence polarization; inhibition, % (no concentration beside the values); actives 0.6% (n = 320,000); AID 2629; in the data active means inhibition mostly above about 10%, no sharp cut-off; inactive means mostly below about 6.7%
HDAC3 inhib: blocks human histone deacetylase 3; recombinant HDAC3, fluorogenic peptide/trypsin coupled, fluorescence; AID 2718; inhibition, % at 8.3 µM; actives 0.15% (n = 320,000); O15379; in the data active means inhibition above about 26%, passing the limit was not always enough; inconclusive means no clear call, values can overlap the other calls
APOBEC3A confirm: confirmation of human APOBEC3A DNA deaminase inhibitors; shares compounds with APOBEC3A inh; actives 63% (n = 1,400); recombinant A3A, ssDNA deaminase UDG fluorescence assay; inhibition, % at 20 µM;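 active means inhibition reaching a set limit, 80% of the first screen's cutoff, at 20 µM in any replicate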;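 further: plate controls were DMSO wells with A3A for no effect and wells lacking A3A enzyme for full effect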
UDG ctr A3A: inhibits UDG, flagging false APOBEC3A inhibitors; shares compounds with APOBEC3A inh; UDG counterscreen, FAM/TAMRA uracil oligo fluorescence; inhibition, % at 20 µM; 1,000 tested, under 10 active; call rule not given here
* = called active by the depositor; u = inconclusive; x = no result given.

SMILES	APOBEC3A inh	A3G deaminase	LANA-H2A inh	HDAC3 inhib	APOBEC3A confirm	UDG ctr A3A
CCN(CC)c1ccc(/C=C2/C(=O)NC(=O)N(Cc3ccco3)C2=O)cc1	65	36	0	5	x	x
CCOC(=O)C1(CCc2ccccc2)CCN(CC(O)CO)CC1 (stereo unspecified)	0	-5	-3	2	x	x
C=Cc1ccc(Cn2c(C(=O)O)c(C=O)c3ccccc32)cc1	74*	5	-4	5	17	x
O=C1NC(=O)N(c2ccc3c(c2)OCO3)C(=O)/C1=C/c1ccc(N2CCCCC2)o1	7	6	-37	2	x	x
Cc1sc2ncnc(N3CCC(C(=O)Nc4ccc(C#N)c(Cl)c4)CC3)c2c1C	53*	7	x	x	10	x
CC(=O)O[C@@H]1CC[C@]2(C)C3CC[C@]4(C)C(=O)[C@H](O)CC4C3[C@@H](OC(C)=O)C[C@H]2C1 (stereo partly specified)	1	10	-3	1	x	x
CCN(CC)P(c1n(C)cc[n+]1C)N(CC)CC	62*	11	2	-2	65*	-1
CC1(C)C(=O)CC[C@@]2(C)C1=CCC1C2CC[C@]2(C)C(=O)CCC12 (stereo partly specified)	0	-3	0	1	x	x
O=C1NC(=O)N(c2ccc3c(c2)OCO3)C(=O)/C1=C\c1ccc(-c2ccccc2C(=O)O)o1	76*	26	1	3	65*	-2
Cc1ccc(OCCOc2cccc(C=C3C(=O)NC(=O)NC3=O)c2)cc1	-3	-4	0	1	x	x
Cc1cc(O)c2c(c1)C(=O)C13C(=C2O)C(=O)[C@H]2[C@@H](O)[C@@H]1[C@H]1[C@H](O)[C@@H]3C(=O)C3=C(O)c4c(O)cc(C)cc4C(=O)C312 (stereo partly specified)	11	4	-3	18	x	x
COC(=O)C1=C(c2cccc(OCc3ccccc3)c2)C[C@@H]2CC[C@H]1N2C(=O)NCc1ccccc1C(F)(F)F	-1	-12	-6	-4	x	x
COc1ccc2[nH]cc(CCN=C(N)N)c2c1	54*	14	-10	1	28*	-2
COc1ccc(CN2C(=O)NC(=O)/C(=C\c3ccco3)C2=O)cc1	47*	26	5	0	62*	2
CN1C(=O)N(C)C(=O)C2(Cc3cc([N+](=O)[O-])ccc3N(C)C2)C1=O	1	-15	-2	3	x	x
COc1cccc(Oc2coc3cc(OC(=O)N(C)C)ccc3c2=O)c1	99*	-5	0	7	6	1
Cc1cc(/C=C2\C(=O)NC(=O)N(c3cccc(F)c3)C2=O)c(C)n1-c1cc(C(=O)O)cc(C(=O)O)c1	70*	29	0	-1	53*	7
Cc1noc(C)c1CSCC(=O)Nc1ccc(C#N)c(Cl)c1	0	-6	-1	-5	x	x
CC(C)[N+](C)(CCC(C(N)=O)(c1ccccc1)c1ccccc1)C(C)C	68*	15	3	4	83*	3
C[C@]12CC[C@H](O)C[C@H]1CC[C@@H]1[C@@H]2CC[C@]2(C)C(=O)CC[C@@H]12	1	-2	x	x	x	x
C[N+]1(CC(COCc2ccccc2)OC(=O)Cc2ccccc2)CCOCC1 (stereo unspecified)	41*	18	6	1	69*	1
CCCCCCC[n+]1ccc(-c2cc[n+](CCCCCCC)cc2)cc1	58*	28	-4	3	75*	-2
CCOC(=O)/C(CCCN(CC)CC)=N\O	75*	19	-1	7	78*	1
CN(C)C(=O)Oc1ccc2c(=O)c(Oc3ccccc3Br)coc2c1	-2	1	-1	8	x	x
O=Cc1cn(Cc2ccccc2F)c2ccccc12	45*	14	-3	6	28	x
SMILES	APOBEC3A inh	A3G deaminase	LANA-H2A inh	HDAC3 inhib	APOBEC3A confirm	UDG ctr A3A
CC(C)(C#CCCCCC#CC(C)(C)[N+](C)(C)C)[N+](C)(C)C	51*	14	-7	-6	46*	x
CCC(=O)C(CCN1CCOCC1)(c1ccccc1)c1ccccc1	-4	-4	-2	-5	x	x
COC1=CC=C2[C@H]3Cc4ccc(OC)c5c4[C@@]2(CCN3C)[C@H]1O5	0	-2	-2	3	x	x
CN(C)c1ccc(/C=C2/C(=O)NC(=O)N(Cc3ccco3)C2=O)cc1	60*	20	-2	1	39*	-4
COc1ccc(CN2C(=O)NC(=O)/C(=C\c3cc(OC)c(OC)c(OC)c3)C2=O)cc1	0	-4	-1	u	x	x
Cc1cc(/C=C2\C(=O)NC(=O)N(c3ccc(Br)cc3)C2=O)c(C)n1-c1cc(C(=O)O)cc(C(=O)O)c1	80	47	0	-2	x	x
S=C=Nc1cccc(C2(N3CCCCC3)CCCCC2)c1	-5	-7	0	-7	x	x
C[N+]1(C)[C@@H]2CC[C@H]1CC(OC(=O)C(c1ccccc1)c1ccccc1)C2 (stereo partly specified)	46*	21	1	1	61*	x
C[N+]1(CC2COC(c3ccco3)O2)CCCCC1 (stereo unspecified)	60*	25	-2	2	66*	-1
COc1cc2c(cc1O)C[C@H]1NCCc3cc4c(c-2c31)OCO4	61*	19	-7	-14	34*	x
C[N+](C)(C)c1ccccc1	70*	14	-3	-2	78*	-2
CC1C2Cc3ccc(O)cc3[C@]1(C)CCN2CCc1ccccc1 (stereo partly specified)	-1	0	x	x	x	x
O=Cc1cn(Cc2c(F)cccc2Cl)c2ccccc12	1	-4	-10	6	x	x
C[N+]1(C)[C@@H]2CC(OC(=O)[C@H](CO)c3ccccc3)C[C@H]1[C@@H]1O[C@@H]12 (stereo partly specified)	0	-1	-15	-1	x	x
O=C1NC(=O)N(CCc2ccc(F)cc2)C(=O)/C1=C/c1ccco1	74*	27	-5	-4	52*	6
CC1(C)C(=O)C=C[C@]2(C)[C@H]3CC[C@@]4(C)[C@H](c5ccoc5)OC(=O)[C@H]5O[C@]54[C@]3(C)[C@H](O)C[C@@H]12	1	-14	-1	4	x	x
C[N+]12CCC(CC1)C(C#N)(N1CCOCC1)C2 (stereo unspecified)	46*	17	-5	7	81*	-1
C[C@@H]1CC2(CCCC[N+]2(C)C)C[C@H]1C	81*	28	-1	6	68*	-2
CCCCn1c(C)c(C(=O)O)c2cc(OC)c3ccccc3c21	1	1	3	-4	x	x
O=[N+]([O-])c1cc(S(=O)(=O)c2ccc(O)c([N+](=O)[O-])c2)ccc1O	70*	14	3	u	84*	1
COc1ccc2c3c1OC1C(O)C=CC4C(C2)[N+](C)(C)CCC341 (stereo unspecified)	71*	16	2	3	51*	x
